Screening data deposited in PubChem BioAssay by Paczesny and Yang Labs, IUPUI and University of Michigan.
ST2 IL33 inh: inhibitors of human ST2 (IL1RL1) binding to IL-33. inhibition, % for hits at 17 µM. 78,000 compounds, 2.3% hits. Q01638. AID 1259354. AlphaLISA ST2-Fc/biotin-IL-33 interaction, 1 h; in the data active = inhibition above about 30%
Target sequence (Q01638 whole entry, looked up): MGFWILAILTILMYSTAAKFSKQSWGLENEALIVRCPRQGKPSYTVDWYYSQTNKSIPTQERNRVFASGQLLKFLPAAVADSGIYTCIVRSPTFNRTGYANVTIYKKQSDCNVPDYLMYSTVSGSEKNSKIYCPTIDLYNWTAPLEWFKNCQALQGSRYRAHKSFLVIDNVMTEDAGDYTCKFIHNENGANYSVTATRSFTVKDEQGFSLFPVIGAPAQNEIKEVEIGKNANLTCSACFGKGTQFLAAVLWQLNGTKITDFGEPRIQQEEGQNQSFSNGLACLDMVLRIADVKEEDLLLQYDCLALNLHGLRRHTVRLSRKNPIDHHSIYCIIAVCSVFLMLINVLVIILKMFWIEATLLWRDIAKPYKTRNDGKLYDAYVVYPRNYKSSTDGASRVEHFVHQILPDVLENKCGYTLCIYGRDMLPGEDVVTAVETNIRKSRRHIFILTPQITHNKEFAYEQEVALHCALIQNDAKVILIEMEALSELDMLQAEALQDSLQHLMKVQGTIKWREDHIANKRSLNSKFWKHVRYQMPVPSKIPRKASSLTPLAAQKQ
* hit, by the source's call; i = inactive. The entries come from a sample that favours hits as a whole.

SMILES	ST2 IL33 inh
COc1ccccc1CN1CCC(CN(CC(C)C)C(=O)C2CCCO2)CC1 (stereo not drawn)	i
COc1cc(CN(C)C2CCN(C)CC2)cc([N+](=O)[O-])c1O	i
COc1ccc(NC(=O)CC(=O)N2CCN(CCO)CC2)c(OC)c1	i
COc1ccc(/C=C2/SC(=Nc3ccccc3)NC2=O)c(OC)c1OC	45.0%*
Cc1ccc(NC(=O)CCN2C(=O)S/C(=C\c3ccccc3)C2=O)cc1	i
O=C(O)CCC(C(=O)O)N1C(=O)c2ccccc2C1=O (stereo not drawn)	i
Oc1ccc(/C=C/c2ccc(/C=C/c3ccc(O)cc3)c(Br)c2)cc1	i
CC(C)(C)CC(=O)N[C@@H]1C=C(C(=O)NCCC(N)=O)C[C@@H](O)[C@@H]1O	83.0%*
COc1ccc(OC)c(NS(=O)(=O)c2ccc3[nH]c(=O)sc3c2)c1	i
O=S(=O)(NCc1ccco1)c1ccccc1	i
Cc1ccc(/C=C2/SC(N3CCC(C)CC3)=NC2=O)o1	30.0%*
CCOc1ccc(CN2CCCC(c3nn(C)c(=O)n3CC)C2)cn1 (stereo not drawn)	i
COc1ccc(OC)c(/C=C2\C(=O)Nc3ccc(Br)cc32)c1	35.0%*
COc1cccc(CNC(=O)CN2CCCN(Cc3cccc(Cl)c3)S2(=O)=O)c1	i
CCOc1ccc(/C=C2\SC(=O)N(CC(=O)N3CCOCC3)C2=O)cc1OCC	i
Cc1nn(C)cc1CN1CCOc2ccc(C3=Cc4ccccc4CC3)cc2C1	i
c1ccc(C2=NN3COc4ccccc4C3C2)cc1 (stereo not drawn)	i
O=C(CN1C(=O)S/C(=C/c2ccccc2)C1=O)Nc1ccccc1Cl	i
Nc1cccc2c1C(=O)N(c1ccc(Cl)cc1)C2=O	i
COc1ccc2oc(=Nc3ccc(Cl)cc3Cl)c(C(=O)NC(C)=O)cc2c1	33.0%*
COc1ccc(/C=C2\N=C(c3cccc(C)c3)OC2=O)c(OC)c1OC	48.0%*
Cc1ccc2nc(-c3cc(N=Cc4cccc([N+](=O)[O-])c4)ccc3O)[nH]c2c1	43.0%*
O=c1[nH]c2ccc(N=Cc3ccc(O)cc3O)cc2[nH]1	i
O=C1C=C(Nc2ccccc2)C(=O)N1c1ccccc1	i
CCOc1ccc(N=c2scc(-c3ccc(F)cc3)n2CCCO)cc1	40.0%*
SMILES	ST2 IL33 inh
CC(C)c1[nH]nc2c1C1(CCN(Cc3ccccc3)CC1)C(C#N)=C(N)O2	31.0%*
Cc1cn2c(C(=O)N(C)CC3CCCN(CCc4ccccc4F)C3)csc2n1 (stereo not drawn)	i
O=[N+]([O-])c1cc(C=Nc2ccc(N3CCOCC3)cc2)ccc1Cl	48.0%*
COc1cc(C2Nc3ccc4ccccc4c3C3=C2C(=O)CC(C)(C)C3)ccc1O (stereo not drawn)	i
CCC1CCCCN1CCCNC(=O)CSc1cc(=O)n(C)c2ccccc12 (stereo not drawn)	i
CC(C)c1ccc(NC(=O)c2ccc(Cl)cc2[N+](=O)[O-])cc1	i
Nc1nc(COc2ccccc2Cl)nc(N2CCOCC2)n1	i
Oc1oc(-c2ccccc2)nc1C=Nc1ccc(Br)cn1	i
O=C(O)C1CCC(CNCc2cccc3ccccc23)CC1 (stereo not drawn)	i
CN(C)c1ccc(/C=C2\N=C(c3ccccc3)OC2=O)cc1Br	41.0%*
CCOc1ccc(C(=O)Nc2cc(N3CCCS3(=O)=O)ccc2OC)cc1	i
C=CCn1cc(CNCc2ccccc2-n2ccnc2C)c(C)n1	i
COCCNC(=O)c1cc2cc3cc(OC)ccc3nc2s1	i
CCOC(=O)c1ccc(Nc2ncnc3c2cnn3-c2ccc(Cl)cc2)cc1	i
NC(=O)CSc1nc2c([nH]c3ccccc32)c(=O)n1-c1ccccc1	i
Cc1ccc2c(c1)c1c(n2C)C(C(N)=O)CCC1 (stereo not drawn)	32.0%*
CC(C)C(NS(=O)(=O)c1cccs1)C(=O)N1CCN(c2cccc(Cl)c2)CC1 (stereo not drawn)	i
Cc1cc(OCC(O)CN2CCCCC2C)ccc1Cl (stereo not drawn)	i
Cc1nnc(-c2cccc(-c3cc(NCc4ccccn4)nc4[nH]ccc34)c2)o1	35.0%*
CCOc1ccc(/C=C2\N=C(c3cccc(I)c3)OC2=O)cc1	i
CCOC(=O)c1sc(-c2ccccc2)c(C#N)c1C	i
CN1C[C@@H](NC(=O)C2CCCCC2)C[C@H]1c1nc(-c2ccccc2)no1	i
CCC(Oc1ccc2c(c1)C(=O)CC(C)(C)O2)C(=O)N1CCC(C)CC1 (stereo not drawn)	i
Oc1oc(-c2ccc(Br)cc2)nc1C=Nc1ccc(Br)cn1	i
COc1ccc2oc(=O)c(NC(=O)c3ccc(Br)cc3)cc2c1	i
SMILES	ST2 IL33 inh
O=C(O)c1cccc(NC(=O)c2cccc(C(=O)Nc3cccc(C(=O)O)c3)c2)c1	i
Cc1ccccc1NS(=O)(=O)c1ccc(NS(=O)(=O)c2ccc(F)cc2)cc1	i
COC(=O)C1=CC(O)C(O)C(O)C1 (stereo not drawn)	i
NS(=O)(=O)c1ccc(NC(=O)c2ccccc2)cc1	i
COc1ccc(Cc2nnc(Nc3ccc4c(c3)OCO4)[nH]c2=O)cc1	i
CCOc1ccc(-c2csc(-c3cc4cccc(OC)c4oc3=O)n2)cc1	i
CCOc1ccc(CN2CCOC3(CNCCOC3)C2)cc1CO (stereo not drawn)	i
Cc1ccsc1CNc1ccccc1C(=O)N1CC=CC1C(C)C (stereo not drawn)	i
CCN(CC)CCN(CC)C(=O)Cn1nnnc1CN1CCOCC1	i
CN(C)CC1(O)CCCN(C(=O)COc2cccc(F)c2)CC1 (stereo not drawn)	i
CC(C)(C)CC(=O)Nc1ccccc1[N+](=O)[O-]	i
NC(=O)[C@H](Cc1ccc(O)cc1)NC(=O)C1=C[C@@H](NC(=O)c2cnccn2)[C@@H](O)[C@H](O)C1	44.0%*
O=[N+]([O-])c1cc(Nc2ccccc2)c(C=Nc2ccccc2)c([N+](=O)[O-])c1	66.0%*
COc1ccc(-c2cc(C(F)(F)F)nc(NCc3cccs3)n2)cc1	i
COc1ccc(Nc2ncc(C#N)c(Nc3ccccc3)c2C#N)cc1	i
CC(C)OCCCNC(=O)c1cc2cc3ccc(Cl)cc3nc2o1	i
COc1ccc2oc(=Nc3cccc(C#N)c3)c(C(=O)NC(C)=O)cc2c1	i
CC(C)n1cnnc1CN(C)C(=O)C(=O)c1ccco1	i
COc1ccc(S(=O)(=O)N=C2C=C(Nc3ccccc3OC)C(=O)c3ccccc32)cc1	94.0%*
Cc1ccc(-n2ncc3c([N+](=O)[O-])cc([N+](=O)[O-])cc32)cc1	62.0%*
O=C(O)c1ccc(CN2CC[C@H](c3nnc(-c4ccccc4F)o3)C2)cc1	i
CCc1ccc(OC(=O)Cn2cnc3sc4c(c3c2=O)CCCC4)cc1	i
CCNc1ncc(C(=O)N(C)Cc2ccsc2)cn1	i
COC(=O)C1=C(C)Nc2nc(SCc3ccccc3)[nH]c(=O)c2C1c1cccnc1 (stereo not drawn)	i
c1ccc(N2CCN(Cc3ccco3)CC2)cc1	i
O=C(NC1CC1)C1C2C=CC3(CN(Cc4ccccc4Cl)C(=O)C13)O2 (stereo not drawn)	i
